An excerpt weighted towards active compounds, which were near 10% of everything screened.
Luciferase inh: inhibitors of firefly (Photinus pyralis) luciferase | P08659 | purified P. pyralis luciferase, luminescence, biochemical | Potency, µM (doses to about 115 µM), hits mostly inhibitors | 2.5% of 76,000 active; note: nearly all actives have a fitted effect of over 65% in size
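Luminescence read by CCD imaging after purified firefly luciferase (10nM final) was added to substrate buffer holding 10uM D-luciferin and 10uM ATP, pH 7.5, pre-dosed with compound.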
GPT2 inh: inhibitors of human GPT2 alanine aminotransferase; Recombinant GPT2, coupled pyruvate oxidase/HRP Amplex Red fluorescence; Potency, µM (titrated, usually from 57.7 µM), inactives show at the top dose activity change, negative = inhibition, hits mostly inhibitors; 0.25% of 100,000 active; Q8TD30; AID 1671188; note: nearly all actives have a fitted effect of over 60% in size
Target sequence (Q8TD30 whole entry, looked up): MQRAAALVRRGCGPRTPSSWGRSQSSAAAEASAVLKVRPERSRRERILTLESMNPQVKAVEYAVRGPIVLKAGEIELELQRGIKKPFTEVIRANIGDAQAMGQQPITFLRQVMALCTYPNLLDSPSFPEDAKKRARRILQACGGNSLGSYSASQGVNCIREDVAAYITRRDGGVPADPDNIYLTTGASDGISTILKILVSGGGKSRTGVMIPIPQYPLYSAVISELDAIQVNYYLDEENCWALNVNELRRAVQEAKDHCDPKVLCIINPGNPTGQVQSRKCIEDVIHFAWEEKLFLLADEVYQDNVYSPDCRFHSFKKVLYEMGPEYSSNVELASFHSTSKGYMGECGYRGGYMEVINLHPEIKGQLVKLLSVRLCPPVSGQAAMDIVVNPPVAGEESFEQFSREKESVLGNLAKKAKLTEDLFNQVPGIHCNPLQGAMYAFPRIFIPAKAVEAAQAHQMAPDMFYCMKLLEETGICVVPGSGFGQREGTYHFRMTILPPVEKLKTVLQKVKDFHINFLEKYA
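Recombinant GPT2 (10ng/uL) with 250uM a-KG and 2mM L-alanine, 30 min at room temperature, in HEPES pH 7.5 buffer. Pyruvate detected by pyruvate oxidase/HRP/Amplex Red fluorescence after 30 min in the dark; AOA (50uM) as positive control.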
NIH3T3 tox: kills NIH 3T3 cells; NIH 3T3 viability, CellTiter-Glo ATP luminescence, 48-72 h; 4.3% of 94,000 active; Potency, µM (series often up to 96.7 µM), for the others: at the top dose activity change, negative = cytotoxicity, hits mostly inhibitors; note: nearly all actives have a fitted effect of over 55% in size
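Mouse fibroblast NIH 3T3 cells, 400 per well, received compound via pintool and were incubated for 48 or 72 hr prior to CellTiter-Glo ATP luminescence measurement.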
hNpr1 antagonist: blocks ANP-stimulated signaling of human Npr1 receptor; P16066; HEK293 hNpr1 GloSensor cGMP, ANP-stimulated luminescence; Potency, µM (highest dose often 46.3 µM), for inactives: top-dose activity change, negative = inhibition, most hits filed as inhibitors; 1.6% of 76,000 active; AID 1347048; calls by dose curve; note: nearly all actives have a fitted effect of over 60% in size
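HEK293 cells stably expressing human Npr1 and cGMP GloSensor pGS-40F, loaded 2 h with 2% GloSensor reagent, given compound 30 min at room temperature. Luminescence read before and 20 min after 0.1 nM hNppA.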
HEK cytotox: kills HEK 293 cells | HEK 293 viability, ATP luminescence (CellTiter-Glo), 48-72 h | Potency, µM (titrated, usually from 115 µM), inactives show top-dose activity change, negative = cytotoxicity, most hits filed as inhibitors | 6.6% of 94,000 active; note: nearly all actives have a fitted effect of over 60% in size
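HEK 293 cells seeded at 250 cells/well were exposed to compound for 48 or 72 hr at 37 degree Celsius. Viability taken as ATP content by CellTiter-Glo luminescence.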
* hit, by the source's call; i = inactive; ? = inconclusive; . = not tested or not shown; [ ] = another dose, or the depositor's remark. Unless noted, calls come from the whole dose curve; as a rule, active = well fitted curve in the direction sought with a large enough effect; inconclusive = small, poorly fitted or top-dose-only effect, or another doubt; inactive = no such curve, though single readings can be large; an effect the other way counts as inactive or inconclusive. % is set by controls: 0 for no effect and ±100 for the full control effect; potency is the fitted concentration of half-maximal effect.

SMILES	Luciferase inh	GPT2 inh	NIH3T3 tox	hNpr1 antagonist	HEK cytotox
O=C(CN1C(=O)NC(c2ccc(Cl)cc2)C2=C1COC2=O)NCc1ccccc1Cl (centres undefined)	i	4%	?	-21%	35µM*
COc1cccc(-c2cc(C3CCN(C(=O)Nc4cc(C)cc(C)c4)CC3)[nH]n2)c1	i	-3%	?	-19%	40µM*
COc1cccc(CN2C(=O)OC3(CCN(C(=O)Cc4ccccn4)CC3)C2(C)c2cccnc2)c1 (centres undefined)	i	-8%	35µM*	9%	i
O=S(=O)(c1ccccc1F)N1CC(n2cnnc2-c2ccccc2)C1	.	i	?	.	-28%
c1ccc2c(c1)CCN2c1nccnc1OC1CCNC1 (centres undefined)	i	i	-13%	-12%	-35%
COCCCNc1ncccc1-c1cc(-c2ccccc2)nc2c(C)noc12	i	1%[88.5 µM]	?	5%[70.6 µM]	112µM*
O=C1OC[C@@H]2CCN(Cc3ccc(F)cc3)Cc3ccc(F)cc3N12	i	-8%[88.5 µM]	-6%[174 µM]	3%[70.6 µM]	?
Cc1noc2c(-c3cccnc3NCCN(C)C)cc(-c3ccccc3)nc12	i	-2%[88.5 µM]	45µM*	1%[70.6 µM]	89µM*
COC1CCOC2(CCN(C(=O)c3cc(-c4ccccc4)n[nH]3)CC2)C1 (centres undefined)	i	i	i	0%	-8%
O=C(c1c[nH]c2ccccc12)N1CCN(c2cc(-c3cccs3)[nH]n2)CC1	i	-4%	?	-22%	45µM*
CN1CCN(C(=O)c2cc3n(n2)CC(c2ccc(Br)cc2)OC3)CC1 (centres undefined)	i	0%	?	-11%	40µM*
O=C(Nc1ccc(Cl)cc1)N1CCCC(C(=O)N2CCC(c3ccccc3)CC2)C1 (centres undefined)	.	-6%	?	.	?
Cc1cc(Cn2cc3c4c(cccc42)[C@H](CC(C)C)N[C@H](C(=O)NCc2ccccn2)C3)no1	i	?	?	-2%	32µM*
CN1CCCCCCN(Cc2ccccc2)[C@H]2CCC[C@H]2C1=O	i	1%	-23%	-7%	?
O=C(O)CCC(=O)N1Cc2[nH]cnc2C[C@H]1c1nc(-c2ccc(Cl)cc2)no1	71µM*	-2%[88.5 µM]	i	5%[70.6 µM]	4%[172 µM]
CCOc1ccc(CN2CC(Oc3ccccc3C(=O)NCc3ccccc3)C2)cc1	.	4%	?	.	20µM*
CN(c1ccccc1)c1cc(=O)c2ccnc(-c3cncnc3)c2o1	i	?	79µM*	7%[70.6 µM]	-1%[172 µM]
COc1ccc(CCNC(=O)c2cn3cc(-c4cccc(C(F)(F)F)c4)sc3n2)cc1	.	2%	?	.	?
O=C(O)c1ccc([S+](=O)([O-])N2CC(COc3ccccc3)C3(CN(c4ccccc4)C3)C2)cc1 (centres undefined)	i	?	32µM*	-14%	-32%
Cc1cc(C)cc(Nc2nc(C)cc(=O)n2CC(=O)Nc2ccc(Br)cc2)c1	i	?	?	?	?
O=C(c1ccc(F)c(F)c1)N1CCCC(n2cc(-c3nc(-c4ccccc4)no3)nn2)C1 (centres undefined)	?	-10%	?	11µM*	45µM*
CC(C)(C)C1CCC2(CC1)NC(=O)N(CC(=O)Nc1ccc3c(c1)OCCO3)C2=O (centres undefined)	?	-3%	28µM*	0%	?
COc1ccccc1-c1cc(C(=O)Nc2ccc(Cl)cc2)c2cnn(C)c2n1	.	.	?	.	22µM*
CN(C)C(=O)N1CCN(c2ccc3nnc(-c4ccccc4)n3n2)CC1	.	.	?	.	-21%
COc1ccc(CNC(=O)N2CCCC(Cc3noc(-c4ccncc4)n3)C2)cc1 (centres undefined)	i	i	-34%	-3%	?
SMILES	Luciferase inh	GPT2 inh	NIH3T3 tox	hNpr1 antagonist	HEK cytotox
COc1ccc(-c2cnc3n[nH]c(-c4ccc(F)cc4C)c3n2)cc1	i	i	32µM*	-1%[70.6 µM]	45µM*
Cc1cc(C)n(CCCNC(=O)c2cc(COc3ccc4sc(C)nc4c3)on2)n1	i	3%	1%	7%	1%
CCOc1ccc(-c2cc3c(=O)n(CCNC(=O)c4ccc(C)c(C)c4)ccn3n2)cc1	i	i	-10%	8%	3%
Cc1ccc(C(=O)N2CCCC(c3nn(-c4ccccn4)c(=O)[nH]3)C2)cc1 (centres undefined)	.	i	0%	.	4%
COc1cccc(-c2noc(COC(=O)C3=CN(C)S(=O)(=O)N=C3C)n2)c1	?	5%	?	13µM*	?
COc1ccc(/C=C/c2ccc3c(c2)C(=O)N2CC[C@H](N)[C@H]2C(=O)N3)cc1	20µM*	5%[88.5 µM]	?	1%[70.6 µM]	100µM*
O=C(NC1CC1)C1CCCN(c2nccc(Nc3ccccc3F)n2)C1 (centres undefined)	.	i	89µM*	.	?
COc1ccc(CN2C[C@@H]3C(=O)N(CCN4CCc5ccccc5C4)C(=O)[C@@H]3C2)c(OC)c1	i	i	-16%	-11%	?
O=[S+]([O-])(c1ccccc1)N1CC2(COCCN(c3nccc(C(F)(F)F)n3)C2)C1	i	?	?	-5%[70.6 µM]	89µM*
CN1CCCC2(Cc3ccccc3CN(C(=O)Cc3cccc(Cl)c3)C2)C1 (centres undefined)	.	i	?	.	?
COc1ccc(C(=O)N2CCC3(CC2)NC(=O)N(c2cccc(F)c2)N3)cc1OC	i	-28%	?	3%	?
CN1CCN(c2ccc3ncc(Nc4ccc(Cl)c(C(F)(F)F)c4)n3n2)CC1	i	?	?	?	79µM*
Cc1ccc(C(=O)N2CCc3nc(C(C)C)nc(-c4ccc(Cl)cc4)c3C2)cc1	.	i	?	.	?
Cn1nccc1C(=O)N1CCC2(CC1)CC(N(Cc1ccccc1)C1CC1)CCO2 (centres undefined)	i	i	-6%	-17%	?
CN(C)C(=O)c1ccc(-c2cc(NC3CCCC3)nc3[nH]ccc23)o1	?	-25%	?	6%	45µM*
Cn1cccc1CN1CCCC2(CC(Cc3ccccc3)=NO2)C1 (centres undefined)	i	i	?	-5%[70.6 µM]	?
O=C1c2cc(N3CCOCC3)nc(-c3cccc(CO)c3)c2CN1Cc1ccccc1	i	0%[88.5 µM]	-80%[138 µM]	-1%[70.6 µM]	79µM*
Cc1ccc(-c2cc(C(=O)NCc3cccs3)c3cnn(C)c3n2)c(C)c1	.	-1%	?	.	?
CC(O)CN1CCC(=O)N(CC(C)(C)C)Cc2cc3c(cc21)OCO3 (centres undefined)	.	.	?	.	-20%
CC(C)(C)c1nnc(NC(=O)NCc2ccncc2)s1	i	-9%	?	3%	0%
